# In PubChem BioAssay (NCI):
# Where “and” joins values, the source holds several entries; their conditions need not be identical. Identical values can stand only once. About 83,000 compounds went through this panel and 20% of them were active in at least one assay; those are over-represented in the sample as a whole.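 A percent growth of 40 corresponds to 60% growth inhibition; 0 means no net growth; -100 means all cells died. Active threshold: below 10.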 Calls of active or inactive are those of the source.
# Assays:
# Test in all cases: NCI-60 one-dose screen, 48 h (100 = growth as untreated, 0 = no growth, -100 = all killed)
# [1] = test system: NCI-H23 lung
# [2] = test system: NCI-H226 lung
# [3] = test system: NCI-H322M lung
# [4] = test system: HOP-62 NSCLC
# [5] = test system: NCI-H460 lung
# [6] = test system: HOP-92 NSCLC
# [7] = test system: NCI-H522 lung
# [8] = test system: A549/ATCC NSCLC
# [9] = test system: 786-0 renal
# [10] = test system: COLO 205 colon
# [11] = test system: DU-145 prostate
# [12] = test system: K-562 leukemia
# [13] = test system: MALME-3M melanoma
# [14] = test system: MDA-MB-231 breast
# [15] = test system: RXF 393 renal; details: 10 µM unless noted
# [16] = test system: SF-268 CNS
# [17] = test system: SF-295 CNS
# [18] = test system: SF-539 CNS
# [19] = test system: UACC-257 melanoma
# [20] = test system: M14 melanoma; details: 10 µM unless noted
smiles,measurement,setting,value
CC(C)(C)c1cc(NC(=O)Cc2ccc(-c3cnc4cc(-c5cnn(CCN6CCOCC6)c5)ccc4n3)cc2)no1,growth,[1]; 10 µM,26.4% (inactive)
same,growth,[1]; 30 µM,27.3% (inactive)
same,growth,[2]; 10 µM,10% (inactive)
same,growth,[2]; 30 µM,13.7% (inactive)
same,growth,[3]; 10 µM,24.9% (inactive)
same,growth,[3]; 30 µM,26.1% (inactive)
same,growth,[4]; 10 µM,17.1% (inactive)
same,growth,[4]; 30 µM,34.4% (inactive)
same,growth,[5]; 10 µM,11% (inactive)
same,growth,[5]; 30 µM,13% (inactive)
same,growth,[6]; 10 µM,-3.35% (active)
same,growth,[6]; 30 µM,-10.6% (active)
same,growth,[7]; 10 µM,20% (inactive)
same,growth,[7]; 30 µM,27% (inactive)
same,growth,[8]; 10 µM,24.3% (inactive)
same,growth,[8]; 30 µM,20.8% (inactive)
same,growth,[9]; 10 µM,18% (inactive)
same,growth,[9]; 30 µM,21.7% (inactive)
same,growth,[10]; 10 µM,9.61% (active)
same,growth,[10]; 30 µM,20.5% (inactive)
same,growth,[11]; 10 µM,23.7% (inactive)
same,growth,[11]; 30 µM,19.8% (inactive)
same,growth,[12]; 10 µM,2.41% (active)
same,growth,[12]; 30 µM,-1.34% (active)
same,growth,[13]; 10 µM,-5.96% (active)
same,growth,[13]; 30 µM,-9.19% (active)
same,growth,[14]; 10 µM,9.54% (active)
same,growth,[14]; 30 µM,14.9% (inactive)
same,growth,[15],-20.5% (active)
same,growth,[16]; 10 µM,19.9% (inactive)
same,growth,[16]; 30 µM,24.7% (inactive)
same,growth,[17]; 10 µM,21.4% (inactive)
same,growth,[17]; 30 µM,15.4% (inactive)
same,growth,[18]; 10 µM,-5.64% (active)
same,growth,[18]; 30 µM,-9.45% (active)
same,growth,[19]; 10 µM,27.1% (inactive)
same,growth,[19]; 30 µM,31% (inactive)
same,growth,[20],15% (inactive)
CC(=O)Nc1ccc(O)cc1,growth,[1]; 10 µM unless noted,99.3% (inactive) and 112% (inactive) and 102% (inactive)
same,growth,[2]; 10 µM unless noted,92.9% (inactive) and 106% (inactive) and 112% (inactive)
same,growth,[3]; 10 µM unless noted,108% (inactive) and 111% (inactive) and 102% (inactive)
same,growth,[4]; 10 µM unless noted,111% (inactive) and 106% (inactive) and 104% (inactive)
same,growth,[5]; 10 µM unless noted,109% (inactive) and 105% (inactive) and 108% (inactive)
same,growth,[6]; 10 µM unless noted,80.3% (inactive) and 120% (inactive)
same,growth,[7]; 10 µM unless noted,94.3% (inactive) and 47% (inactive)
same,growth,[8]; 10 µM unless noted,96.9% (inactive) and 122% (inactive) and 108% (inactive)
same,growth,[9]; 10 µM unless noted,99.5% (inactive) and 106% (inactive) and 103% (inactive)
same,growth,[10]; 10 µM unless noted,105% (inactive) and 116% (inactive) and 101% (inactive)
same,growth,[11]; 10 µM unless noted,103% (inactive) and 113% (inactive) and 118% (inactive)
same,growth,[12]; 10 µM unless noted,107% (inactive) and 83.2% (inactive) and 106% (inactive)
same,growth,[13]; 10 µM unless noted,100% (inactive) and 1.98% (active) and 142% (inactive)
same,growth,[14]; 10 µM unless noted,101% (inactive) and 119% (inactive) and 92.4% (inactive)
same,growth,[15],108% (inactive) and 129% (inactive)
same,growth,[16]; 10 µM unless noted,100% (inactive) and 106% (inactive) and 105% (inactive)
same,growth,[17]; 10 µM unless noted,89.9% (inactive) and 94.1% (inactive) and 107% (inactive)
same,growth,[18]; 10 µM unless noted,104% (inactive) and 95.4% (inactive) and 103% (inactive)
same,growth,[19]; 10 µM unless noted,98.3% (inactive) and 155% (inactive) and 107% (inactive)
same,growth,[20],97.2% (inactive) and 123% (inactive) and 109% (inactive)
C/C(=N\NC(=O)c1ccncc1)c1ccccc1O,growth,[1]; 10 µM unless noted,42.5% (inactive) and 30.4% (inactive)
same,growth,[2]; 10 µM unless noted,54.5% (inactive) and 58.8% (inactive)
same,growth,[3]; 10 µM unless noted,30.3% (inactive) and 20.7% (inactive)
same,growth,[4]; 10 µM unless noted,34.3% (inactive) and 33.7% (inactive)
same,growth,[5]; 10 µM unless noted,19.3% (inactive) and 14% (inactive)
same,growth,[6]; 10 µM unless noted,44.5% (inactive) and 36.7% (inactive)
same,growth,[7]; 10 µM unless noted,8.84% (active)
same,growth,[8]; 10 µM unless noted,36.4% (inactive) and 40% (inactive)
same,growth,[9]; 10 µM unless noted,31.4% (inactive) and 22.6% (inactive)
same,growth,[10]; 10 µM unless noted,13.9% (inactive) and 8.85% (active)
same,growth,[11]; 10 µM unless noted,40.8% (inactive) and 45.2% (inactive)
same,growth,[12]; 10 µM unless noted,35.6% (inactive) and 35.4% (inactive)
same,growth,[13]; 10 µM unless noted,65.6% (inactive) and 53.4% (inactive)
same,growth,[14]; 10 µM unless noted,34.9% (inactive) and 36.2% (inactive)
same,growth,[15],63.6% (inactive) and 75.4% (inactive)
same,growth,[16]; 10 µM unless noted,37.1% (inactive) and 40.5% (inactive)
same,growth,[17]; 10 µM unless noted,40.2% (inactive) and 39.3% (inactive)
same,growth,[18]; 10 µM unless noted,52.9% (inactive) and 30.2% (inactive)
same,growth,[19]; 10 µM unless noted,43.9% (inactive) and 25.1% (inactive)
same,growth,[20],27.5% (inactive) and 33.5% (inactive)
